Hits are enriched below; roughly 3.8% of the tested compounds scored in any of these assays.
Beta apoptosis – beta cell apoptosis inhibition; INS-1E cytokine-induced death, ATP luminescence, 48 h; percent of positive-control rescue, neutral wells zero; protection from apoptosis, % (no concentration beside the values); hit rate 0.8% among 300,000; AID 435005;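 active = Every replicate reaches about 75%, or at least half do and their mean reaches it too, limit read from the data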;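 note: 0% = cytokine-treated negative control wells and 100% = positive control rescue; higher means more ATP so stronger rescue from cytokine killing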
Jurkat NFkB inh – inhibitors of the PMA/ionomycin-induced NF-kB reporter in Jurkat cells; PMA/ionomycin-induced NF-kB luciferase reporter, luminescence; hit rate 0.53% among 330,000; inhibition, % at 4 µM; AID 435003; in the data active = inhibition above about 50%
A1 inh – inhibitors of the anti-apoptotic protein A1, read as caspase activation; MEF A1-2A-BIM cells, Caspase-Glo 3/7 luminescence, 3 h; percent of clofoctol response, vehicle zero; caspase activation, % (no concentration beside the values); hit rate 0.066% among 330,000;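 active = over half of replicate activation scores above 10%, or exactly half above 10 with the replicate mean above 10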
697 NFkB inh – lowers PMA/ionomycin-induced NF-kB signal in 697 B cells | 697 B-cell NF-kB luciferase reporter, 16 h | inhibition, % at 4 µM | hit rate 0.33% among 330,000; in the data active = inhibition above about 35%
Mdm2 MdmX PPI – human Mdm2/MdmX binding inhibition. O15151+Q00987. SaOS-2 split-luciferase Mdm2/MdmX complementation, luminescence. inhibition, % at 8 µM. hit rate 3% among 330,000;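 active = inhibition of at least 50% at 8 µM in the primary screen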
NTR1 agonist – activates human neurotensin receptor 1. AID 493036. hit rate 0.17% among 330,000. NTR1-U2OS beta-arrestin-GFP spot imaging, agonist mode. activation, % at 20 µM;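 active = activation at or above 40% of the spot to cytoplasm intensity ratio, with at least 20 cells analyzed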;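 note: 0% = DMSO without peptide and 100% = 100 nM NTR1 peptide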
Target sequence (P30989 whole entry, looked up): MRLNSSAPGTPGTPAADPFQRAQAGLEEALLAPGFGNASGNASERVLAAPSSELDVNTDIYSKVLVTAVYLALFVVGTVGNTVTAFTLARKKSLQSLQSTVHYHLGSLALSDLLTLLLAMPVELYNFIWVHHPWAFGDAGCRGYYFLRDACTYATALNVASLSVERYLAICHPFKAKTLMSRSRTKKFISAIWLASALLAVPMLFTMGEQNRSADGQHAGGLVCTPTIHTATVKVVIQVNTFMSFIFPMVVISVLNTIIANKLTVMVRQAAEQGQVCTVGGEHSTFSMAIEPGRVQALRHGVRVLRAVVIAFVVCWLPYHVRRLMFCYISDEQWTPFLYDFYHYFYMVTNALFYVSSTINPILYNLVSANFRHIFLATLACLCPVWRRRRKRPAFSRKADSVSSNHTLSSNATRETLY
Mdm2-MdmX conf – confirmation of human Mdm2/MdmX interaction inhibitors | Mdm2-MdmX binding, luminescent assay | inhibition, % at 8 µM | hit rate 55% among 10,000 | shares compounds with Mdm2 MdmX PPI; in the data active = inhibition above about 40%
Full FLuc ctr – inhibits full-length luciferase, flagging false Mdm2/MdmX hits | hit rate 77% among 6,200 | inhibition, % at 8 µM | SaOS-2 full-length luciferase counterscreen, luminescence | shares compounds with Mdm2 MdmX PPI;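 active = mean inhibition at 8 µM reaching about 37%, which flags the compound as non-specific, limit read from the data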;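 note: p53-null SaOS-2 cells with luciferase driven by a doxycycline-inducible promoter; compound on cells about two nights before reading with doxycycline added after day one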
The depositor's hits bear a star; · = no result shown.

SMILES | Beta apoptosis | Jurkat NFkB inh | A1 inh | 697 NFkB inh | Mdm2 MdmX PPI | NTR1 agonist | Mdm2-MdmX conf | Full FLuc ctr
COc1ccc(NC(=O)C2CCN(c3ncnc4c3nc3n4CCCCC3)CC2)cc1Cl | 3 | 12 | 1 | -52 | 42 | 2 | · | ·
CCCC[C@@H]1C[C@H]1[C@@H](NC(=O)c1ccccc1)c1ccccc1C(F)(F)F | -5 | 10 | 0 | -1 | 17 | -2 | · | ·
COc1ccccc1CNC(=O)CCS(=O)(=O)c1ccc2c(c1)CCN2C(C)=O | -5 | 3 | 0 | -6 | -7 | 0 | · | ·
CO/N=C/C(=N\Nc1ccc(OC)cc1)C(=O)c1ccc(OC)cc1 | 18 | 35 | 0 | 17 | 55* | 7 | 52* | 100*
COc1cc(OC)c(OC)cc1CCC(C)NCCC(c1ccccc1)c1ccccc1 (centres undefined) | 21 | 4 | 0 | -5 | 64* | 11 | 50* | 60*
CC(=O)[C@@]1(O)[C@H](C)CC2C3CC=C4CC(OP(=O)(O)O)CC[C@]4(C)C3CC[C@@]21C (some centres undefined) | 5 | -6 | 1 | -7 | -37 | -2 | · | ·
CCOc1ccc(CCNC(=O)Cn2ncn3nc(-c4ccc(OC)cc4)cc3c2=O)cc1OCC | · | -19 | -1 | -12 | 59* | 1 | 11 | ·
Cc1ccc2nsnc2c1S(=O)(=O)N(Cc1cc2cccc(C)c2[nH]c1=O)CC1CCCO1 (centres undefined) | 1 | 16 | 1 | 33 | 57* | 4 | 47* | 85*
O=C(NNC(=O)c1ccc(F)cc1F)c1ccc(-n2cnnn2)cc1 | -2 | 1 | 1 | 15 | 4 | 0 | · | ·
CCC(C)(C)NC(=O)CN(Cc1ccco1)C(=O)CCC(=O)Nc1nccs1 | -1 | -3 | 0 | 3 | -6 | -1 | · | ·
COc1cccc(/C=C/C(=O)N2CC(C)OC(C)C2)c1OC (centres undefined) | 5 | 1 | 0 | 7 | 4 | 2 | · | ·
CCN(C(=O)COC(=O)CCCN1C(=O)c2cccc3cccc(c23)C1=O)C1CCS(=O)(=O)C1 (centres undefined) | -4 | 9 | 1 | -9 | -18 | 0 | · | ·
CN1CCN(c2ccc(NC(=O)c3ccc(-c4ccc(Br)cc4)o3)cc2)CC1 | 24 | 18 | 0 | -29 | 77* | 5 | 39 | 81*
O=c1[nH]c2ccc([N+](=O)[O-])cc2nc1/C=C(\O)c1ccccc1 | 31 | -24 | -2 | -4 | 81* | 0 | -8 | ·
Cc1ccc2occ(/C=N/NC(=O)c3ccc(Cl)cc3)c(=O)c2c1 | -2 | 14 | -1 | -16 | 37 | 1 | · | ·
CCc1ccc(CN2CCC(C(=O)Nc3ccc(-n4nc(C)cc4C)cc3)CC2)o1 | -1 | 14 | -1 | -2 | 34 | 0 | · | ·
CCCNS(=O)(=O)c1cc(CN2C(=O)c3cccnc3C2=O)ccc1OC | -9 | 19 | 0 | 12 | 23 | 1 | · | ·
O=C(CNS(=O)(=O)c1ccccc1F)NNC(=O)c1ccc(Br)cc1 | · | -16 | · | 0 | 12 | -2 | · | ·
Cc1cc(OCC(=O)Nc2nnc(C3CC3)s2)ccc1C(C)C | · | 3 | · | 10 | -4 | 1 | · | ·
CCOC(=O)c1c(-c2ccccc2)oc2ccc(O)c(CN(C)C)c12 | -2 | -8 | -1 | -15 | 55* | -1 | 23 | ·
O=C(Nc1ccc(NC(=S)NC(=O)C(c2ccccc2)c2ccccc2)cc1)c1ccccc1 | 36 | 17 | 0 | -60 | 51* | 0 | 49* | 42*
Cc1ccc(S(=O)(=O)NCc2ccncc2)cc1 | 53 | 35 | 1 | -28 | 4 | 0 | · | ·
CCN(CC)CCCOc1ccc(Cl)c(Cl)c1 | 2 | -1 | 0 | -4 | 14 | 2 | · | ·
CC(C)c1nnc(NC(=O)CCS(=O)(=O)c2nc(-c3cccs3)cc(C(F)(F)F)n2)s1 | -4 | -3 | 0 | -9 | 95* | 20 | 44* | 63*
CC(NCC(O)COc1ccc(Br)cc1)c1ccccc1 (centres undefined) | 1 | 1 | -2 | 7 | 5 | -1 | · | ·
SMILES | Beta apoptosis | Jurkat NFkB inh | A1 inh | 697 NFkB inh | Mdm2 MdmX PPI | NTR1 agonist | Mdm2-MdmX conf | Full FLuc ctr
Cc1c(C(=O)N2CCN(c3ccccn3)CC2)sc2ncnc(N3CCN(c4ccccc4)CC3)c12 | 2 | 5 | -1 | 6 | 17 | 0 | · | ·
O=C(Nc1ccccc1)c1nc[nH]c1C(=O)NCCNC(=O)c1[nH]cnc1C(=O)Nc1ccccc1 | 2 | 13 | -1 | 24 | 47 | -1 | · | ·
CCn1cc([N+](=O)[O-])c(C(=O)N2N=C(c3ccc(O)c(OC)c3)CC2c2ccccc2O)n1 (centres undefined) | -4 | -21 | 0 | 1 | 21 | 6 | · | ·
Cc1ccc2[nH]c(C)c(/C=C/c3cc[n+](C)cc3)c2c1 | 72 | 41 | 1 | -17 | 74* | -4 | 67* | 54*
N/C(=N\OC(=O)c1cccc(F)c1)c1ccccn1 | 8 | -113 | 0 | -166 | -85 | -1 | · | ·
O=C(NC1CC1)c1nc(Cn2ccc([N+](=O)[O-])n2)no1 | -2 | -8 | 0 | -7 | 11 | 2 | · | ·
Cc1cccc2c1NC(=O)C2(c1ccc(O)cc1)c1ccc(O)cc1 | -1 | 19 | 1 | -19 | 20 | 0 | · | ·
CCc1ccc(/C=C/C(=O)c2cc(Br)ccc(=O)c2O)cc1 | 0 | 6 | 0 | -22 | 52* | 3 | 39 | 40*
COc1ccccc1[C@]1(C)ON(c2ccccc2C(F)(F)F)C1=O | -12 | 8 | 1 | 28 | 92* | 19 | 77* | 37*
O=C(NCC(=O)N1CCN(S(=O)(=O)c2c(F)cccc2F)CC1)c1ccccc1F | · | 15 | · | -10 | -6 | 2 | · | ·
CC1(C)C[C@H]2C3=CCC4[C@@]5(C)CC[C@H](O)[C@](C)(CO)C5CC[C@@]4(C)[C@]3(C)C[C@H]3O[C@@H]1[C@H](O)[C@]32CO (some centres undefined) | 2 | -17 | 0 | 11 | 10 | -2 | · | ·
Cc1cc(Nc2ccccc2Cl)c2ccccc2n1 | 17 | 15 | 1 | -16 | 18 | 2 | · | ·
COc1ccc(/C=N/NC(=O)c2[nH]nc3c2CCc2ccccc2-3)cc1OC | 41 | 42 | 0 | -11 | 56* | 2 | 68* | 74*
COc1cccc(NC(=O)Cn2nnc(C(=O)Nc3cc(Cl)ccc3OC)c2N)c1 | 8 | 12 | 0 | -1 | 90* | -1 | 49* | 22
O=C(CSc1nc(-c2ccco2)cc(C(F)(F)F)n1)NCCc1ccccc1 | -3 | 1 | 1 | 16 | 73* | 1 | 68* | 21
CSc1nc(N)nc2c1ncn2CC(=O)N1CCN(c2ccccn2)CC1 | -3 | -5 | 0 | -4 | 6 | -1 | · | ·
COc1ccc(C(=O)On2c(-c3ccc(Br)cc3)nc3ccccc3c2=O)cc1 | 0 | 2 | 0 | 18 | 54* | 0 | 31 | ·
CC(=O)NC(c1cccs1)c1cc(F)c2cccnc2c1O (centres undefined) | 91* | 38 | 0 | -24 | 63* | 0 | 67* | 30
